# Experimental data published in PubChem BioAssay (NCATS).
# Records with an inconclusive call do not appear. Where a call stands in place of a potency, no number is given. Values without a mark were called inactive. Activity calls are given as the source filed them. Calls follow the shape of the dose curve; as a rule, active = well fitted curve in the direction sought with a large enough effect; inconclusive = small, poorly fitted or top-dose-only effect, or another doubt; inactive = no such curve, though single readings can be large; an effect the other way counts as inactive or inconclusive.
# What was measured:
# [1] = target: Cytochrome P450 3A7 (Homo sapiens) (UniProt P24462); test: Cytochrome P450 family 3 subfamily A member 7 (CYP3A7) small molecule antagonists: luciferase biochemical qHTS assay (AID 1963596); also: nearly all actives have a fitted effect of over 40% in size
# Cytochrome P450 3A7 (Homo sapiens), sequence (P24462 whole entry, looked up): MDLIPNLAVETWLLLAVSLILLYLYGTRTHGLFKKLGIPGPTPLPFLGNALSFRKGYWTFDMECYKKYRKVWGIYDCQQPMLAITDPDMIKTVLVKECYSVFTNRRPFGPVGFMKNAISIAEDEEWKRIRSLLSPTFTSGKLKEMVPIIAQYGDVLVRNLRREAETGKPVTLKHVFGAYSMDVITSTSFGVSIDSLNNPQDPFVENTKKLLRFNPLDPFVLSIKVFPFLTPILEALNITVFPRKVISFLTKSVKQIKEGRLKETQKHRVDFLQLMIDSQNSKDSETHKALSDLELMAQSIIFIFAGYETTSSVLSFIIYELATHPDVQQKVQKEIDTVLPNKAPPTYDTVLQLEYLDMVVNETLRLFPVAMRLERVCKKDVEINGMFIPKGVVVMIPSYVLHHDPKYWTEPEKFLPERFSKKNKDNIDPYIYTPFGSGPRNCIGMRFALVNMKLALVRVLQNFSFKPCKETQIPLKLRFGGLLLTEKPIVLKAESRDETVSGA
# How it was run: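 Recombinant CYP3A7 P450-Glo luminescent assay: enzyme-proluciferin substrate mix preincubated with compound 10 min at room temperature, reaction started with NADPH regeneration system for 1 h. Luciferin detected by luminescence; ketoconazole as positive control.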
# [2] = Viability qHTS for spleen associated tyrosine kinase inhibitor (SYKi) naive MV4-11 cells (AID 1963823); also: nearly all actives have a fitted effect of over 40% in size; also: potency is read from the fitted curve at half-maximal effect
# How it was run: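 SYK inhibitor-naive MV4-11 cells, 500 per well, exposed to compounds for 72 hr at 37 C, 5% CO2. Viability read as CellTiter-Glo luminescence after 10 min at room temperature.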
# [3] = Viability qHTS for spleen associated tyrosine kinase inhibitor (SYKi) drug resistant MV4-11 cells (AID 1963824); also: nearly all actives have a fitted effect of over 35% in size; also: potency is read from the fitted curve at half-maximal effect
# How it was run: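 SYK-inhibitor-resistant MV4-11 AML cells were seeded at 500 per well onto compound and cultured 72 hours (37 °C, 5% CO2). CellTiter-Glo was then added, and after 10 min at room temperature, luminescence gave viability.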
smiles,measurement,setting,value
COc1ccccc1O,Potency,[1],inactive
same,Potency,[2],inactive
CN[C@H](CNC(=O)N1CCC[C@@H]([C@@H](OCCNC(=O)OC)c2cccc(Cl)c2)C1)C[C@H]1CCCOC1,Potency,[1],inactive
same,Potency,[2],inactive
same,Potency,[3],inactive
CC1(C)CCC(C)(C)c2cc(C#Cc3ccc(C(=O)O)cc3)ccc21,Potency,[1],inactive
same,Potency,[2],inactive
O=C(Nc1cccnn1)N1CCN(c2nccc(-c3ccc(F)c(F)c3)n2)CC1,Potency,[1],inactive
same,Potency,[2],inactive
same,Potency,[3],inactive
COc1ccc(CCO[C@@H]2CCCC[C@H]2N2CC[C@@H](O)C2)cc1OC,Potency,[1],inactive
same,Potency,[2],inactive
same,Potency,[3],inactive
O=C(O)[C@@H]1C[C@H]2C[C@@H](CCc3nn[nH]n3)CC[C@H]2CN1,Potency,[1],inactive
same,Potency,[2],inactive
same,Potency,[3],inactive
C1N2CN3CN1CN(C2)C3,Potency,[1],inactive
same,Potency,[2],inactive
same,Potency,[3],inactive
CCNC(=O)Nc1ccc(-c2nc3c(c(N4CCOC[C@@H]4C)n2)CCN(c2ncccn2)C3)cc1,Potency,[1],inactive
same,Potency,[2],0.13 µM (active)
same,Potency,[3],0.164 µM (active)
c1cc(OCCCN2CCCCC2)ccc1CN1CCCCC1,Potency,[1],inactive
same,Potency,[2],inactive
same,Potency,[3],inactive
N#Cc1ccc(C(=O)N2CCC3(CC2)N=C(N)c2c(F)ccc(F)c2N3)cn1,Potency,[1],inactive
same,Potency,[2],inactive
same,Potency,[3],inactive
C[C@@H](O)[C@H](NC(=O)c1ccc(C#Cc2ccc(CN3CCOCC3)cc2)cc1)C(=O)NO,Potency,[1],inactive
same,Potency,[2],23.1 µM (active)
same,Potency,[3],23.1 µM (active)
O=c1[nH]c2cc(C(F)(F)F)c(N3CCOCC3)cc2n(CP(=O)(O)O)c1=O,Potency,[1],inactive
same,Potency,[2],inactive
same,Potency,[3],inactive
O=S(=O)(c1ccc(Cl)cc1)N1CCN(c2ccnc3cc(Cl)ccc23)CC1,Potency,[1],inactive
same,Potency,[2],16.4 µM (active)
same,Potency,[3],16.4 µM (active)
CNS(=O)(=O)c1ccccc1Nc1nc(Nc2ccc(N3CCN(C)CC3)cc2OC)ncc1Br,Potency,[1],inactive
same,Potency,[2],0.0184 µM (active)
same,Potency,[3],0.0326 µM (active)
CC(C)(C)OC(=O)N1CCC(OCc2nc(-c3ccncc3)no2)CC1,Potency,[1],inactive
same,Potency,[2],inactive
same,Potency,[3],inactive
CCCOc1ccccc1-c1nc2n[nH]nc2c(=O)[nH]1,Potency,[1],inactive
same,Potency,[2],inactive
same,Potency,[3],inactive
N[C@@H](CCNCc1ccc(Cl)cc1)C(=O)N1CCCCC1,Potency,[1],inactive
same,Potency,[2],inactive
same,Potency,[3],inactive
CC(C)C[C@@H](C(=O)N[C@@H](Cc1ccc(OCc2ccccc2)cc1)C(=O)NC(C)(C)C)N(C)Cc1ccc(C(C)(C)C)cc1,Potency,[1],inactive
same,Potency,[2],inactive
same,Potency,[3],3.66 µM (active)
O=C(O)CCC(=O)O,Potency,[1],inactive
same,Potency,[2],inactive
same,Potency,[3],inactive
CC(C)(C)NCc1cc(Nc2ccnc3cc(Cl)ccc23)c2c(c1O)CCCC2,"activity change, negative = inhibition",[1],-5.38% [at 11.5 µM]
same,viability (% of control),[2],90.1% [at 0.588 µM]
same,"viability, % of control",[3],102% [at 0.588 µM]
CCCc1cc2c(N3CCN(C4=NCC(C)(C)S4)CC3)ncnc2s1,Potency,[1],inactive
same,Potency,[2],8.2 µM (active)
same,Potency,[3],5.8 µM (active)
CN(C)CC(=O)Nc1ccc2[nH]c(=O)c3ccccc3c2c1,Potency,[1],inactive
same,Potency,[2],20.6 µM (active)
same,Potency,[3],20.6 µM (active)
NC(Cc1c[nH]c2ccccc12)C(=O)NC(CCC(=O)O)C(=O)O (stereo not given),Potency,[1],inactive
same,Potency,[2],2.91 µM (active)
same,Potency,[3],inactive
Nc1nc(O)c(C2=C3C(=Nc4ccccc43)C(=O)NCC2)[nH]1,Potency,[1],inactive
same,Potency,[2],0.461 µM (active)
same,Potency,[3],1.16 µM (active)
O=C1N=C(N2CCOCC2)CN1c1ccc(Cl)cc1,Potency,[1],inactive
same,Potency,[2],inactive
same,Potency,[3],inactive
O=C(Nc1nc2ccccc2n1CCc1ccccc1)c1ccccc1,Potency,[1],inactive
same,Potency,[2],inactive
same,Potency,[3],inactive
COC(=O)C(Cc1ccc(OCCn2c(=O)sc3cc(C(=O)c4ccccc4)ccc32)cc1)C(=O)OC,Potency,[1],inactive
same,Potency,[2],23.1 µM (active)
same,Potency,[3],18.4 µM (active)
O=C(O)CC1CCC(c2ccc(-c3ccc4nc(C(=O)NCc5ccc(OC(F)(F)F)cc5)cn4c3)cc2)CC1 (stereo not given),Potency,[1],inactive
same,Potency,[2],inactive
same,Potency,[3],inactive
Cc1cc(F)ccc1-c1nc(NCCN=C(N)NC#N)nc2c1ccc(=O)n2-c1c(F)cccc1F,Potency,[1],inactive
same,Potency,[2],14.6 µM (active)
same,Potency,[3],14.6 µM (active)
CCCCCCCCCCCCOS(=O)(=O)O,Potency,[1],inactive
same,Potency,[2],inactive
same,Potency,[3],inactive
CN(C)C(=O)c1cc2cnc(Nc3ccc(N4CCNCC4)cn3)nc2n1C1CCCC1,Potency,[1],inactive
same,Potency,[2],2.31 µM (active)
same,Potency,[3],5.17 µM (active)
CCCCN(CCCC)CC(O)c1cc(Cl)cc2c1-c1ccc(Cl)cc1/C2=C/c1ccc(Cl)cc1 (stereo not given),Potency,[1],inactive
same,Potency,[2],20.9 µM (active)
same,Potency,[3],18.8 µM (active)
Oc1ccc(C(O)CNCCCCCCNCC(O)c2ccc(O)c(O)c2)cc1O (stereo not given),Potency,[1],inactive
same,Potency,[2],inactive
same,Potency,[3],inactive
CN(C)CCCNc1nc(CN2CCN(C(c3ccc(Cl)cc3)c3ccc(Cl)cc3)CC2)nc2ccccc12,Potency,[1],inactive
same,Potency,[2],2.06 µM (active)
same,Potency,[3],3.26 µM (active)
